The values below come from the supplement of paper PMC8728848.

The entries come from a sample that favours the strongest signals as a whole.

Holding throughout (assay): glycan array binding signal (z-score within array); higher = stronger binding
What all share (details): glycan notation: IUPAC condensed, linker removed

In test [1] the target is Man(a1-3)[Man(a1-6)]Man(a1-6)[Man(a1-2)Man(a1-3)]Man(b1-4)GlcNAc(b1-4)GlcNAc. Put shortly:
(§1)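 The binding signal is a Z-score computed within each array. Data were drawn from 3228 arrays in the Consortium for Functional Glycomics database, restricted to those with a known protein sequence. Scores were averaged over arrays of the same protein sequence at different concentrations or buffers, and over linkers, and negative values can be taken as non-binding.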

In test [2] the target is Man(a1-3)[Man(a1-6)]Man(a1-6)[Man(a1-3)]Man. Put shortly: as §1
The next test addresses Man(a1-6)Man. The method, boiled down: as §1
Test [3] deals with Neu5Ac(a2-3)Gal(b1-3)GlcNAc(b1-2)Man(a1-3)[GlcNAc(b1-4)][Neu5Ac(a2-3)Gal(b1-3)GlcNAc(b1-2)Man(a1-6)]Man(b1-4)GlcNAc(b1-4)GlcNAc. Put shortly:
as §1

In test [4] the target is Neu5Ac(a2-3)Gal(b1-3)GlcNAc(b1-4)Gal(b1-4)Glc. Put shortly: as §1
The target of another test is Neu5Ac(a2-3)Gal(b1-4)Glc. The method, boiled down:
as §1

Test [5] deals with Neu5Ac(a2-3)Gal(b1-4)GlcNAc(b1-2)Man. Put shortly:
as §1

The target of test [6] is Neu5Ac(a2-3)Gal(b1-4)GlcNAc(b1-2)[Neu5Ac(a2-3)Gal(b1-4)GlcNAc(b1-4)]Man(a1-3)[GlcNAc(b1-4)][Neu5Ac(a2-3)Gal(b1-4)GlcNAc(b1-4)Man(a1-6)]Man(b1-4)GlcNAc(b1-4)GlcNAc. Put shortly:
as §1

Test [7] has as its target Neu5Ac(a2-3)Gal(b1-4)GlcNAc(b1-3)Gal(b1-4)GlcNAc(b1-2)Man(a1-3)[Neu5Ac(a2-3)Gal(b1-4)GlcNAc(b1-3)Gal(b1-4)GlcNAc(b1-2)Man(a1-6)]Man(b1-4)GlcNAc(b1-4)GlcNAc. The method, boiled down: as §1
The target in test [8] is Neu5Ac(a2-3)[GalNAc(b1-4)]Gal(b1-4)GlcNAc. The method, boiled down:
as §1

Test [9] deals with Neu5Ac(a2-6)Gal(b1-4)GlcNAc(b1-2)Man(a1-3)[Gal(b1-4)GlcNAc(b1-2)Man(a1-6)]Man(b1-4)GlcNAc(b1-4)GlcNAc. The method, boiled down: as §1
Test [10] addresses Neu5Ac(a2-6)Gal(b1-4)GlcNAc(b1-2)Man(a1-6)[Man(a1-3)]Man(b1-4)GlcNAc(b1-4)GlcNAc. The method, boiled down:
as §1

In test [11] the target is Neu5Ac(a2-6)Gal(b1-4)GlcNAc(b1-2)[Neu5Ac(a2-6)Gal(b1-4)GlcNAc(b1-4)]Man(a1-3)[GlcNAc(b1-4)][Neu5Ac(a2-6)Gal(b1-4)GlcNAc(b1-4)Man(a1-6)]Man(b1-4)GlcNAc(b1-4)GlcNAc. The method, boiled down:
as §1

For test [12], the target named is Neu5Ac(a2-6)Gal(b1-4)GlcNAc(b1-3)Gal(b1-4)GlcNAc. The method, boiled down: as §1
The target of test [13] is Neu5Ac(a2-6)Gal(b1-4)GlcNAc(b1-3)Gal(b1-4)GlcNAc(b1-3)Gal(b1-4)GlcNAc(b1-2)Man(a1-3)[Neu5Ac(a2-6)Gal(b1-4)GlcNAc(b1-3)Gal(b1-4)GlcNAc(b1-3)Gal(b1-4)GlcNAc(b1-2)Man(a1-6)]GalNAc. Put shortly: as §1
In test [14] the target is Neu5Ac(a2-8)Neu5Ac(a2-3)[GalNAc(b1-4)]Gal(b1-4)Glc. The method, boiled down: as §1
Test [15] addresses Neu5Ac(a2-8)Neu5Ac(a2-8)Neu5Ac(a2-8)Neu5Ac(a2-3)[GalNAc(b1-4)]Gal(b1-4)Glc. The method, boiled down:
as §1

The target of test [16] is Neu5Gc(a2-3)Gal(b1-3)[Fuc(a1-4)]GlcNAc. Put shortly:
as §1

Another test concerns the target Neu5Gc(a2-3)Gal(b1-4)Glc. The method, boiled down:
as §1

In test [17] the target is Neu5Gc(a2-3)Gal(b1-4)GlcNAc. The method, boiled down:
as §1

Test [18] deals with Fuc(a1-2)Gal(b1-3)[Fuc(a1-4)]GlcNAc. The method, boiled down:
as §1

The target in test [19] is Fuc(a1-3)[Gal(b1-4)]Glc6S. The method, boiled down:
as §1

The target of test [20] is Fuc(a1-3)[Gal(b1-4)]GlcNAc(b1-4)Gal(b1-4)[Fuc(a1-3)]GlcNAc. Put shortly: as §1
Test [21] concerns the target Fuc(a1-3)[Gal3S(b1-4)]Glc6S. Put shortly: as §1
Test [22] addresses Fuc(a1-3)[Gal3S(b1-4)]GlcNAc6S. Put shortly:
as §1

In a further test the target is Gal(a1-6)Glc. Put shortly:
as §1

The target of another test is Gal(b1-3)Gal. The method, boiled down: as §1
For a further test, the target named is Gal(b1-4)Glc6S. The method, boiled down:
as §1

Test [23] addresses Gal(b1-4)GlcNAc(b1-3)Gal(b1-4)[Fuc(a1-3)]GlcNAc(b1-3)Gal(b1-4)[Fuc(a1-3)]GlcNAc. The method, boiled down: as §1
Test [24] deals with Gal(b1-4)GlcNAc(b1-6)Gal(b1-4)GlcNAc. The method, boiled down:
as §1

The target in the next test is Gal3S(b1-3)GlcNAc. Put shortly: as §1
Test [25] concerns the target Gal3S(b1-3)[Fuc(a1-4)]GlcNAc. The method, boiled down: as §1
For another test, the target named is Gal3S6S(b1-4)GlcNAc6S. The method, boiled down: as §1
The next test concerns the target Gal6S(b1-4)GlcNAc. Put shortly:
as §1

Test [26] addresses GlcNAc(b1-4)Gal(b1-4)GlcNAc. Put shortly:
as §1

The target in test [27] is Man(a1-2)Man(a1-3)[Man(a1-6)]Man(a1-6)[Man(a1-2)Man(a1-3)]Man(b1-4)GlcNAc(b1-4)GlcNAc. The method, boiled down: as §1
In test [28] the target is Man(a1-3)[Man(a1-6)]Man(b1-4)GlcNAc(b1-4)GlcNAc. Put shortly: as §1
Test [29] concerns the target Neu5Ac(a2-3)Gal(b1-3)GalNAc. Put shortly: as §1
For test [30], the target named is Neu5Ac(a2-3)Gal(b1-3)GalNAc(b1-3)Gal(b1-4)GlcNAc. Put shortly: as §1
Test [31] addresses Neu5Ac(a2-3)Gal(b1-3)GlcNAc. The method, boiled down:
as §1

Test [32] has as its target Neu5Ac(a2-3)Gal(b1-3)[Neu5Ac(a2-3)Gal(b1-4)]GlcNAc. The method, boiled down: as §1
Test [33] concerns the target Neu5Ac(a2-3)Gal(b1-4)GlcNAc(b1-3)Gal(b1-4)GlcNAc. Put shortly: as §1
The target in test [34] is Neu5Ac(a2-3)Gal(b1-4)[Fuc(a1-3)]GlcNAc6S. Put shortly: as §1
For test [35], the target named is Neu5Ac(a2-3)Gal6S(b1-4)[Fuc(a1-3)]GlcNAc. Put shortly:
as §1

Test [36] deals with Neu5Ac(a2-3)[GalNAc(b1-4)]Gal(b1-4)Glc. The method, boiled down: as §1
The target of test [37] is Neu5Ac(a2-8)Neu5Ac(a2-8)Neu5Ac(a2-3)[GalNAc(b1-4)]Gal(b1-4)Glc. Put shortly: as §1
The target in test [38] is Neu5Ac9Ac(a2-6)Gal(b1-4)GlcNAc. Put shortly:
as §1

B1: CaSRK1 (Capsicum annuum) (protein)
chain: MALCKIFPFAFILLSCSCYLISGQRFDYPTANLSTTWINSVSAPHSIDYTDGSRIRAILLRGTFGPRYACGFYCNGNCESYLFAIFIVQTNSASQITSPAIGFPQVVWSANRNNPVKINSTLQLTAEGDLVLRDADGTLAWSTNTAGKSVAGLSLTDEGNLALFDSKNATVWQSFDHPTDALVPGQKLVPGMKLTASVSRTNWTAGGLFALSAIDNGLVAFVESNPPQKYFEASVGGSNTSGGSNYVKYLNGSLTLFTHSADTTELILISITPASSAQYMKLESNGHLKVYEWTSRGWREVDDLLTGFRGECNYPTVCGRYGICTMGQCSCPTSSSSRTYFRPIDVRRPSLGCSEVTKLTCQNTKKHSPLEVEDVDYFAFKAGISDTDLNTCKRACLEKCSCKAAFFRSGLNSSRTRGDCYLPTEIFSIMNNEKDRTRYDSVAFIKVQV
As for B1, the “glycan array binding signal (z-score)” value in [1] is -0.258; in test [2], -0.303; in the test with Man(a1-6)Man, 1.5; in test [3], -0.549; in test [4] it was 0.467; with Neu5Ac(a2-3)Gal(b1-4)Glc, -0.089. The “glycan array binding signal (z-score)” value in test [5] was 7.73; in test [6], 0.06; in [7] it was 1.33; in test [8] it was -0.414; in test [9], -0.423; in test [10], -0.589. The “glycan array binding signal (z-score)” value in test [11] is -0.513; in [12], -0.402; in test [13] it was 2.58; in test [14], -0.56; in [15], -0.413; in test [16] it was -0.319. Besides, the “glycan array binding signal (z-score)” value is 3.18 with Neu5Gc(a2-3)Gal(b1-4)Glc and -0.416 in test [17].

B2: L-Selectin (Homo sapiens), P14151 (protein)
chain: MIFPWKCQSTQRDLWNIFKLWGWTMLCCDFLAHHGTDCWTYHYSEKPMNWQRARRFCRDNYTDLVAIQNKAEIEYLEKTLPFSRSYYWIGIRKIGGIWTWVGTNKSLTEEAENWGDGEPNNKKNKEDCVEIYIKRNKDAGKWNDDACHKLKAALCYTASCQPWSCSGHGECVEIINNYTCNCDVGYYGPQCQFVIQCEPLEAPELGTMDCTHPLGNFSFSSQCAFSCSEGTNLTGIEETTCGPFGNWSSPEPTCQVIQCEPLSAPDLGIMNCSHPLASFSFTSACTFICSEGTELIGKKKTICESSGIWSNPSPICQKLDKSFSMIKEGDYNPLFIPVAVMVTAFSGLAFIIWLARRLKKGKKSKRSMNDPY
Consider B2, for which the “glycan array binding signal (z-score)” value was -0.36 in test [18]; 0.137 in test [19]; -0.145 in test [20]; 6.9 in [21]; 8.15 in [22]; 0.48 with Gal(a1-6)Glc. Also, the “glycan array binding signal (z-score)” value with Gal(b1-3)Gal is -0.315; in the test with Gal(b1-4)Glc6S, 0.942; in [23] it was -0.38; in [24] it was -0.336; with Gal3S(b1-3)GlcNAc, -0.333; in [25], 3.08. Also, the “glycan array binding signal (z-score)” value is 4.59 with Gal3S6S(b1-4)GlcNAc6S; -0.078 in the test with Gal6S(b1-4)GlcNAc; 0.119 in [26]; -0.024 in [27]; -0.198 in test [2]; -0.246 in [28]. The “glycan array binding signal (z-score)” value in test [29] is 0.005; in test [30] it was -0.116; in test [31], -0.147; in test [32] it was -0.044; in [33], -0.338; in test [34], 9.18. The “glycan array binding signal (z-score)” value is -0.028 in [35], -0.363 in [36], -0.314 in test [37] and 0.073 in [38].
